Assay results: PubChem BioAssay (NCI)
About 83,000 compounds went through this panel and 20% of them were active in at least one assay; those are over-represented in the sample as a whole.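 How to read the values: 0–100, growth inhibition (40 = 60% inhibited); 0, no net growth; -100 to 0, cell death (-40 = 40% of starting cells died; -100 = all dead).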 Values without a mark were called inactive. Activity calls are given as the source filed them.

Tested on: SNB-19 CNS
Experiment: NCI-60 one-dose screen, 48 h (100 = growth as untreated, 0 = no growth, -100 = all killed)
Conditions: 10 µM unless noted
Procedure: Growth inhibition of the SNB-19 human tumor cell line is measured as a screen for anti-cancer activity. Cells are grown in 96 well plates and exposed to the test compound for 48 hours. Compounds are tested at a single concentration, which is 10^-5 M for most compounds. The reported endpoint is percent growth (GI% or GIPRCNT), where numbers from 0 - 100% represent growth inhibition, and numbers from -100% - 0 represent cell death. For example, a value of 40 represents 60% growth inhibition. A value of 0 means no net growth occurred over the course of the experiment. A value of -40 indicates 40% of cells at the beginning of the experiment died by the end of the experiment. A value of -100 means all cells are dead at the end of the experiment.
NCI-60 Human Tumor Cell Lines Screen was performed using the standard one-dose NCI protocol, which is described in more detail at https://dtp.cancer.gov/discovery_development/nci-60/default.htm.
Compounds with GIPRCNT values below 10 were considered active. Activity score was based on GIPRCNT using the following formula: […]
Score is 0 for GIPRCNT values of 100 or above, 50 for GIPRCNT values of 0, and 100 for GIPRCNT values of -100.

Structure (SMILES) | growth
CCOC(=O)C1=C(c2ccccc2)N=C2SC=C(c3ccc(Cl)cc3)N2C1c1ccc(Br)cc1 (stereo not given) | 85.4%
O=C(N/N=C/c1ccc(Cl)cc1)c1[nH]c2ccc(Cl)cc2c1-c1ccccc1 | 15.1%
O=S(=O)(Nc1ccc(F)cc1F)c1ccc(-c2cnc(C3CC3)o2)cc1 | 46.5%
N#CSCC1CC(O)(c2ccccc2)CC(c2ccc(F)cc2)O1 (stereo not given) | 31.9%
C=C1C(=O)O[C@H]2[C@H]1CC/C(COC(=O)C(=O)c1cn(C)c3ccc(Cl)cc13)=C\CC[C@@]1(C)O[C@@H]21 | -75% (active)
O=C1/C(=C\c2ccc3nccnc3c2)SC(=S)N1CCc1ccc(O)cc1 | 94%
Cc1ccc(/C=C2\COc3ccc(O)cc3C2=O)cc1 | 87.5%
CCCCNC(=O)CC1=C(C)/C(=C/c2[nH]c(-c3ccc[nH]3)cc2OC)N=C1C | 67.1%
NC(=O)c1cccc(-n2ccc3cc(NC(=O)c4ccc(N5CCOCC5)c(C(F)(F)F)c4)ccc32)n1 | 70.7%
OCCn1cc(-c2nc(-c3c[nH]c4ncccc34)cs2)c2cc(F)ccc21 | 79.5%
CCCCCCCCCCCCCCCCCCOc1ccccc1CC(=O)OCC[N+](C)(C)C | 29.9%
COc1cc(-c2nc3sccn3c2-c2ccnc(NCCNS(=O)(=O)c3ccccc3)n2)ccc1F | 67.6%
Cc1ccc(-c2nc(N3CCCNCC3)c3oc(-c4ccc(C)cc4)nc3n2)cc1 | 58.2%
COC1=CC(c2ccc[nH]2)=N/C1=C\c1[nH]c(C)c(CC(=O)OCc2ccccc2)c1CCC(=O)OCc1ccccc1 | 25.5%
Nc1nc(N)c(-c2ccc(Cl)c(Cl)c2)c(CBr)n1 | 94%
CNC(=O)c1ccccc1Oc1nc(Nc2cc(OC)c(OC)c(OC)c2)ncc1Br | 94.9%
CC(C)C1=NOC(=O)C1=Cc1cn(-c2ccccc2)nc1-c1ccc(F)cc1 | 81.7%
N#Cc1nc(-c2ccc(F)cc2)oc1S(=O)(=O)N1CCOCC1 | 95.8%
CCNCCNc1cc(-c2ccc(C(F)(F)F)cc2)c(C#N)c2nc3ccccc3n12 | -78.1% (active)
COc1cc2c(c(OC)c1OC)CCC(c1cccc(C(=O)Nc3cccc(Cl)c3)c1)O2 (stereo not given) | 76.5%

Structure (SMILES) | growth
O=C1NC(=C(Cl)Cl)/C(=N\S(=O)(=O)NCc2ccccc2)N1 | 91.2%
COc1c(B(O)O)cccc1-c1cc(C)c2c(ccc3[nH]ncc32)n1 | 91.1%
CCOC(=O)[C@@H]1CSC(CC)=C(C(=O)O)N1 | 100%
CCN(CC)S(=O)(=O)c1ccc(S(=O)(=O)N2CCC[C@@H](C(=O)N3CCN(c4nc(C(C)C)no4)CC3)C2)cc1 | 64.2%
CN1CCN(c2cc(Nc3cc(C4CC4)[nH]n3)nc(Nc3ccc(CC(=O)NCc4cccc(F)c4)cc3)n2)CC1 | 40%
Cc1c(-c2ccc(O)cc2)n(Cc2ccc(OCCN3CCCCCC3)cc2)c2ccc(O)cc12 | 88.1%
CCCC/C(CC)=N\NS(=O)(=O)c1ccc([N+](=O)[O-])cc1 | 95.2%
CC(C)c1ccc(Cc2cnc(NC(=O)c3cc(Br)cs3)s2)cc1 | 42.9%
CC(C)(C)[Si](C)(C)OC1[C@@H](CNC(=O)NC(=O)NC(N)=O)O[C@@H](n2cnc3c(NC(=O)Nc4ccccc4)ncnc32)[C@H]1O[Si](C)(C)C(C)(C)C (stereo not given in full) | 98.3%
COc1ccc(Nc2ncc(Br)c(NCCCNC(=O)C3CCCC3)n2)cc1 | 35.2%
COc1ccc(NC2=C(I)C(=O)c3ncccc3C2=O)cc1 | 19.3%
CCC1=C[C@@H]2C[C@]3(C(=O)OC)c4[nH]c5ccccc5c4CC[N@+](CC(=O)Nc4cc5c(cc4OC)N(C)[C@H]4[C@@](O)(C(=O)OC)[C@H](OC(C)=O)[C@]6(CC)C=CCN7CC[C@]54[C@@H]76)(C2)[C@H]13 | 110%
NC(=O)CSc1oc(-c2ccccc2)nc1S(=O)(=O)c1ccc(Br)cc1 | 83%
C#Cc1c2c(c(OC)c3c1OCO3)[C@H]([C@H]1OC(=O)c3c1ccc(OC)c3OC)N(C)CC2 | 92.7%
C=C1C(=O)O[C@H]2[C@H]1CC/C(COC(=O)NCc1ccc(Cn3c(=O)sn(CCCCC)c3=O)cc1)=C\CC[C@@]1(C)O[C@@H]21 | 85.9%
CCN(CC)CCn1c2ccc(OC)cc2c2sc3cc(OC)ccc3c(=O)c21 | 28.9%
COc1ccc(/C=N/C2=C(C#N)C(c3ccccc3)c3ccc4ccccc4c3O2)cc1 (stereo not given) | 24.6%
O=C1/C(=C/c2ccccc2O)CC/C1=C\c1ccccc1O | 31.3%
c1ccc(-c2oc(-c3ccccc3)c(CN3CCCCC3)c2CN2CCCCC2)cc1 | 44.5%
NC(=O)c1cc(I)ccc1NC(=O)/C=C/c1ccccc1 | 27.3%
